Screens: PubChem, The Scripps Research Institute Molecular Screening Center
hgDAF12 agonist: agonists of H. glycines DAF-12 nuclear receptor; AID 687014; activation, % at 6.8 µM; 1.8% of 370,000 active; HEK293 GAL4-hgDAF12 UAS-luciferase reporter, agonist luminescence; normalized to butyrate control;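 active = activation above a cutoff set at the mean of all screened compounds plus 3 SD, cut at about 10% in these data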
DAX1 inh-1: blocks DAX1 repression of SF-1 activated StAR promoter. HEK293T StAR-luciferase reporter, SF-1/DAX-1 repression relief. inhibition, % at 6.8 µM. 1.1% of 370,000 active;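 active = inhibition above the mean over all tested compounds plus 3 SD, cut at about 3.6% in these data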;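 also: higher inhibition means more luminescence from relief of DAX-1 repression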
ssDAF12 agonist: activators of S. stercoralis DAF-12 nuclear receptor; HEK293 ssDAF-12/GRIP1 lit1-tk-luc reporter, luminescence; % of 3 µM dafachronic acid response; activation, % at 6.8 µM; 1% of 370,000 active;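 active = activation above the mean over all tested compounds plus 3 SD, cut at about 0.9% in these data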
hcDAF12 agonist: activates DAF-12 receptor from parasite H. contortus; HEK293 hcDAF-12 lit1-tk-luc reporter, luminescence; 0% DMSO, 100% Δ7-dafachronic acid; activation, % at 6.8 µM; 1.4% of 370,000 active;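 active = activation above the mean of all tested compounds plus 3 SD, cut at about 5.5% in these data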
DAX1 inh-2: inhibits human nuclear receptor DAX1 | P51843 | HEK293 Gal4-DAX1 luciferase reporter, luminescence | inhibition, % at 6.75 µM | 0.99% of 340,000 active;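 active = inhibition above the mean over all tested compounds plus 3 SD, cut at about 4.2% in these data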;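 also: inhibition shows as a rise in luminescence from relieved DAX1 repression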
LXR ag: activates human LXR-beta, counter-screen for hcDAF-12 agonists | shares compounds with hcDAF12 agonist | HEK293 Gal4-LXR tk-luc reporter, luminescence, 24 h; normalized: DMSO 0%, positive control 100% | activation, % at 6.8 µM | 3,400 tested, under 10 active | AID 743027;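 active = mean percent activation of the reporter above a cutoff set as the average over tested compounds plus their standard deviation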
Target sequence (P55055 whole entry, looked up, the tested form may be a part): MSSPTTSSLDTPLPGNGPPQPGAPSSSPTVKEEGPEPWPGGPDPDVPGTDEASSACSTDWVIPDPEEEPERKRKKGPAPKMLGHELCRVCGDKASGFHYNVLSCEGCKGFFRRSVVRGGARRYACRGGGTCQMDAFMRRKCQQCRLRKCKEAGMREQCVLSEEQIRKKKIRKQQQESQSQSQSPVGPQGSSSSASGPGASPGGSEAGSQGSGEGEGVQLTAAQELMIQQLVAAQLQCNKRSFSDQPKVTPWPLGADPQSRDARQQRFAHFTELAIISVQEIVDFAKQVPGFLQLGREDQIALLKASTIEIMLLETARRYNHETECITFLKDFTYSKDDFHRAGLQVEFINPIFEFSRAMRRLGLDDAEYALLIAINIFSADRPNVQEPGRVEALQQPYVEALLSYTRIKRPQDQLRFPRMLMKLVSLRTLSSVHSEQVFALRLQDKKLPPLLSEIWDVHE
hcDAF12 conf: confirmation of H. contortus DAF-12 agonists; activation, % at 6.8 µM; shares compounds with hcDAF12 agonist; 61% of 3,400 active; HEK293 hcDAF-12 lit1-tk-luc reporter, luminescence; % of Δ7-dafachronic acid response; AID 743032;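 active = mean activation across triplicate tests above the threshold derived from the earlier primary screen, cut at about 5.5% in these data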
Of the large screens only hits and unclear results are named; the others gave an inactive call (follow-up assays come after a bar, where shown). The list is not random: actives were taken first. Their share in the collection is about 4.1%.

CC(C)[C@H](NC(=O)c1ccc(Cl)cc1Cl)C(=O)N1CCC[C@H]1C(=O)NCCc1ccccc1Cl	none (no result: DAX1 inh-2)
CC(=O)C1=C(C)NC(SCC(=O)c2ccc(Cl)cc2)=C(C#N)C1CC(C)C (stereo unspecified)	none
COc1ccc(CNC(=O)CCNS(=O)(=O)c2ccc3[nH]c(=O)oc3c2)cc1	none (no result: DAX1 inh-2)
Cc1ccccc1CN1CCCCC(NC(=O)c2cccc(C(F)(F)F)c2)C1=O (stereo unspecified)	none (no result: DAX1 inh-2)
Nc1c(C(=O)c2ccccc2)oc2ccc(Br)cc12	hgDAF12 agonist 13, DAX1 inh-1 4.3, ssDAF12 agonist 1.3, hcDAF12 agonist 9.9, DAX1 inh-2 5.7 | LXR ag inactive | hcDAF12 conf 8.3
Nc1[nH]c2cc(Cl)ccc2c1C(=O)NCCc1ccc(Cl)cc1	hcDAF12 agonist 6.6 (no result: DAX1 inh-2) | LXR ag inactive | hcDAF12 conf 7.2
Cc1cc2nc(-c3ccccc3)c(CC3CCCCC3)n2c(C)c1Br	ssDAF12 agonist 0.9, hcDAF12 agonist 6.9 (no result: DAX1 inh-2) | LXR ag inactive | hcDAF12 conf inactive
CC1CCCCN1C(=O)CSCC(=O)Nc1nc(-c2cccs2)cs1 (stereo unspecified)	hcDAF12 agonist 6.6 | LXR ag inactive | hcDAF12 conf inactive
CCN(C[C@H]1N[C@@](C)(C(=O)OC)[C@H]2C(=O)N(Cc3ccccc3)C(=O)[C@@H]12)C(=O)C1CCCCC1	none
O=C1N=c2ccc(Br)cc2=C1c1sc(=S)n(NS(=O)(=O)c2ccccc2)c1O	hcDAF12 agonist 6.6 | LXR ag inactive | hcDAF12 conf inactive
CCOc1ccc(C(=O)N2CCCC2)cc1	none
CCCCN(C(=O)c1cccc(S(=O)(=O)N2CCOCC2)c1)c1c(N)n(CCC)c(=O)[nH]c1=O	hcDAF12 agonist 8.2 | LXR ag inactive | hcDAF12 conf inactive
Cc1ccc2sc(NNC(=O)c3cc(=O)c4ccccc4o3)nc2c1C	none
Cc1occc1C(=O)N/N=C/c1c[nH]c2ccccc12	none (no result: hgDAF12 agonist, DAX1 inh-1, ssDAF12 agonist, hcDAF12 agonist)
Cc1ccc(C(=O)NC(=S)Nc2cc(-c3nc4ccccc4s3)ccc2C)cc1	hgDAF12 agonist 12.3, ssDAF12 agonist 1.4, hcDAF12 agonist 7.2 | LXR ag inactive | hcDAF12 conf 6.0
Cc1cc(C)c(C#N)c(SCc2nc3ccccc3c(=O)[nH]2)n1	none
CC(C)(C)OC(=O)N/N=C/c1c[nH]c2ccccc12	hgDAF12 agonist 11.9, ssDAF12 agonist 1.4, hcDAF12 agonist 11.0 | LXR ag inactive | hcDAF12 conf 6.6
Cc1ccc(NC(=O)c2ccc(F)cc2F)cc1	hcDAF12 agonist 8.9 | LXR ag inactive | hcDAF12 conf inactive
Cc1ccccc1-c1cc2c(nn1)-c1ccccc1C2=O	ssDAF12 agonist 1.5, hcDAF12 agonist 7.2 | LXR ag inactive | hcDAF12 conf 6.2
CC(=O)N1C[C@@H](CO)[C@@H](N(C)C(=O)/C=C/c2ccccc2)C[C@H]1c1ccccc1	none (no result: DAX1 inh-2)
Cc1ccc(C(=O)Nc2cccc3cccnc23)cc1C	hcDAF12 agonist 9.7 | LXR ag inactive | hcDAF12 conf 8.8
CC(C)C(=O)N1CCCCCCN1C(=O)C(C)C	hcDAF12 agonist 7.8, DAX1 inh-2 4.4 | LXR ag inactive | hcDAF12 conf inactive
O=C(CCCCCN1C(=O)C2C3C=CC(C3)C2C1=O)N1CCN(c2ncccn2)CC1 (stereo unspecified)	none (no result: DAX1 inh-2)
COc1ccc(N2C(=O)[C@@H]3[C@H](C2=O)[C@H]2C=CC=NN2[C@@H]3C(=O)Nc2ccc(Cl)cc2)cc1	hcDAF12 agonist 6.5 (no result: DAX1 inh-2) | LXR ag inactive | hcDAF12 conf inactive
COc1ccccc1C(=O)Nc1ccc2c(c1)OCO2	ssDAF12 agonist 1.6, hcDAF12 agonist 8.0 | LXR ag inactive | hcDAF12 conf 10
Cn1c(-c2ccc(N)cc2)nc2ccccc21	none
Cc1ccc(-c2nc3c4ccccc4ccn3c2CC2CCCCC2)cc1	hgDAF12 agonist 11, ssDAF12 agonist 2.5, hcDAF12 agonist 7.5 (no result: DAX1 inh-2) | LXR ag inactive | hcDAF12 conf 6.2
O=C(Cc1ccc([N+](=O)[O-])cc1)NCC1CCCO1 (stereo unspecified)	none
CN(C)CC(=O)N[C@@H]1C[C@@H]2O[C@@H](CO)CC[C@@H]2O[C@@H]1CCc1ccc(C2=CCCCC2)cc1	none (no result: DAX1 inh-2)
